Reference: paper PMC4242493, “Sequence specificity incompletely defines the genome-wide occupancy of Myc”
In all, about 33,000 sequences were measured (“normalized occupancy”: median about 0.075, highest 2% from about 0.095 on). The entries come from a sample that favours the highest values as a whole.

What follows are sequences tested against MaxL homodimer (Homo sapiens, UniProt P61244 1-160) (assay: universal protein-binding microarray (PBM); PBS-based mixture, 10 nM His-tagged protein dimer, 2% milk, 200 ng/uL BSA, 50 ng/uL salmon testes DNA, 0.02% TX-100; detection with Alexa 488 anti-His antibody;; high values mean tight binding). Conditions: protein: recombinant; tags: C-terminal His-tag (pET21a); chain copies: 2; dsDNA, one strand shown.
MaxL homodimer, sequence (P61244 whole entry): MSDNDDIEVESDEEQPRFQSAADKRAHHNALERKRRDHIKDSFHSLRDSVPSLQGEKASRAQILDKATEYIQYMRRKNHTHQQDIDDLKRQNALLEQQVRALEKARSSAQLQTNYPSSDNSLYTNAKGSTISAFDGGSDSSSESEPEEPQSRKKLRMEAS
Summary of the method: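 Arrays of the 'all 10-mer' universal design (Agilent 4 x 44 K) were exposed to 10 nM His-tagged protein dimer, stained with 10 ng/μL fluorophore-conjugated anti-His antibody and read on a GenePix 4400A to give a fluorescence intensity for each 8-mer. Binding occupancy is each intensity divided by the highest-ranked intensity.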
Work on AGGCATTG yielded a binding signal of 0.0775 normalized occupancy. For AGCGCACG, the binding signal was 0.0877 normalized occupancy. Sequence ACATGGGA has a binding signal of 0.0901 normalized occupancy. In the case of ACACGTAG, the binding signal is reported as 0.0822 normalized occupancy. CGCGTTGC showed a binding signal of 0.0781 normalized occupancy. CATATGAC gave a binding signal of 0.0954 normalized occupancy. Work on AAATATAC yielded a binding signal of 0.0881 normalized occupancy. For GTTGTTTA, the binding signal was 0.0784 normalized occupancy. Sequence AGACGTCC has a binding signal of 0.0732 normalized occupancy. ACGCCGAA gave a binding signal of 0.0725 normalized occupancy. For ATCTATTG, the binding signal was 0.078 normalized occupancy. ATGCGTAG gave a binding signal of 0.0832 normalized occupancy. ACGTGTGA showed a binding signal of 0.105 normalized occupancy. With CACCCACG the binding signal was 0.0964 normalized occupancy. Sequence CATGGTAC has a binding signal of 0.0998 normalized occupancy. With AGCGTGAT the binding signal was 0.1 normalized occupancy. Work on AAATAAAA yielded a binding signal of 0.079 normalized occupancy. For CTACACGA, the binding signal was 0.0821 normalized occupancy. CTGTTGTA was tested, and the binding signal was 0.0736 normalized occupancy. In the case of CATGCCGG, the binding signal is reported as 0.0917 normalized occupancy. Work on GGGACCAC yielded a binding signal of 0.078 normalized occupancy. Work on CATGCCCA yielded a binding signal of 0.0953 normalized occupancy. Sequence CCAACAAG has a binding signal of 0.0776 normalized occupancy. With AGACTGTA the binding signal was 0.0748 normalized occupancy. CGGGTGAC was tested, and the binding signal was 0.0779 normalized occupancy. For AACAAATT, the binding signal was 0.0736 normalized occupancy. AGCGTGAA gave a binding signal of 0.0854 normalized occupancy. In the case of GGTGCAAA, the binding signal is reported as 0.0755 normalized occupancy. Sequence AGCATGTG has a binding signal of 0.164 normalized occupancy. ATCTCGTG gave a binding signal of 0.0991 normalized occupancy. GTTCTCCA gave a binding signal of 0.0767 normalized occupancy. ATAGCGCC was tested, and the binding signal was 0.0747 normalized occupancy. In the case of CTGACTCA, the binding signal is reported as 0.0764 normalized occupancy. In the case of AGATGGAA, the binding signal is reported as 0.0827 normalized occupancy. For CACACGTA, the binding signal was 0.0925 normalized occupancy. ACCGTGCA showed a binding signal of 0.0786 normalized occupancy. Work on AAATGTAG yielded a binding signal of 0.0793 normalized occupancy. For AGTGCATG, the binding signal was 0.0988 normalized occupancy. AGCACGAT was tested, and the binding signal was 0.0857 normalized occupancy. Sequence CTGGTCAC has a binding signal of 0.0773 normalized occupancy. Work on ACACGTTA yielded a binding signal of 0.118 normalized occupancy. With CCATTCTA the binding signal was 0.0759 normalized occupancy. Work on CGTGCTGC yielded a binding signal of 0.09 normalized occupancy. For AGTAAAAA, the binding signal was 0.0773 normalized occupancy. CGTATGAC was tested, and the binding signal was 0.0817 normalized occupancy. ACCATGGG gave a binding signal of 0.0927 normalized occupancy. With ATGTGGTC the binding signal was 0.0985 normalized occupancy. In the case of AATAGTGC, the binding signal is reported as 0.0733 normalized occupancy. For AAACGTGC, the binding signal was 0.101 normalized occupancy. Sequence CAACGTCA has a binding signal of 0.0743 normalized occupancy. In the case of ACAACACG, the binding signal is reported as 0.0955 normalized occupancy. ATGACATC gave a binding signal of 0.0827 normalized occupancy. Work on ATATGGTA yielded a binding signal of 0.0884 normalized occupancy. CAAGTGGC was tested, and the binding signal was 0.0744 normalized occupancy. AAACGCGA showed a binding signal of 0.0771 normalized occupancy. GACCACGA showed a binding signal of 0.0865 normalized occupancy. CGAATGCA gave a binding signal of 0.0799 normalized occupancy. CACAACCA gave a binding signal of 0.0825 normalized occupancy. CCTGCTAC showed a binding signal of 0.0758 normalized occupancy. ATGTTGCA showed a binding signal of 0.0888 normalized occupancy. Sequence GTTTCCTA has a binding signal of 0.0787 normalized occupancy. TCACGTCA was tested, and the binding signal was 0.0819 normalized occupancy. Work on TGTTACAA yielded a binding signal of 0.0777 normalized occupancy. For CATGGTCG, the binding signal was 0.0925 normalized occupancy. In the case of AGGGTGGA, the binding signal is reported as 0.074 normalized occupancy. AAACACGC was tested, and the binding signal was 0.0929 normalized occupancy. CGATGCCC was tested, and the binding signal was 0.0786 normalized occupancy. Work on CGATTGGC yielded a binding signal of 0.0736 normalized occupancy. For CAGCGTGC, the binding signal was 0.118 normalized occupancy. With GTACTACA the binding signal was 0.0864 normalized occupancy. With ATTGAACG the binding signal was 0.082 normalized occupancy. In the case of AGTTTGAA, the binding signal is reported as 0.0729 normalized occupancy. Work on TCACGTGA yielded a binding signal of 0.19 normalized occupancy. In the case of GGATGCGA, the binding signal is reported as 0.0783 normalized occupancy. Sequence GCTGACGA has a binding signal of 0.072 normalized occupancy. CCGCGTGA gave a binding signal of 0.142 normalized occupancy. Work on CACGGGGC yielded a binding signal of 0.0863 normalized occupancy. ATCACGTC showed a binding signal of 0.0875 normalized occupancy. In the case of CCCATGGC, the binding signal is reported as 0.0849 normalized occupancy. In the case of CTGAATAC, the binding signal is reported as 0.0791 normalized occupancy. ACCCACGC was tested, and the binding signal was 0.105 normalized occupancy. With GACGTTAC the binding signal was 0.0746 normalized occupancy. With AATGAGGG the binding signal was 0.0862 normalized occupancy. Sequence ACCACGTA has a binding signal of 0.0816 normalized occupancy. AACATCTC gave a binding signal of 0.0748 normalized occupancy. AACCATGC gave a binding signal of 0.106 normalized occupancy. GAGCACAC gave a binding signal of 0.0956 normalized occupancy. For AACACACA, the binding signal was 0.0847 normalized occupancy. CACGTTGC gave a binding signal of 0.131 normalized occupancy. With ATCGCATA the binding signal was 0.082 normalized occupancy. CTGTGATA was tested, and the binding signal was 0.0741 normalized occupancy. In the case of CCGGTGAG, the binding signal is reported as 0.0746 normalized occupancy. Work on CCGTGACC yielded a binding signal of 0.075 normalized occupancy. CGATGTGC showed a binding signal of 0.0807 normalized occupancy. GACCATGC was tested, and the binding signal was 0.109 normalized occupancy. GCATGCGC showed a binding signal of 0.121 normalized occupancy. For GTGCGTGA, the binding signal was 0.0887 normalized occupancy. In the case of ATCTCGTA, the binding signal is reported as 0.0765 normalized occupancy. With CACACGCG the binding signal was 0.124 normalized occupancy. AATGTGAG was tested, and the binding signal was 0.0853 normalized occupancy. Work on CACGCCTC yielded a binding signal of 0.0974 normalized occupancy. With CACGCTTA the binding signal was 0.103 normalized occupancy. For ATGCTTTC, the binding signal was 0.0842 normalized occupancy. TACTTCTA showed a binding signal of 0.0754 normalized occupancy. Sequence CGTACTGA has a binding signal of 0.0729 normalized occupancy. GTGTGCTA showed a binding signal of 0.0884 normalized occupancy. For GCATATGC, the binding signal was 0.0998 normalized occupancy. ACGTGAAG showed a binding signal of 0.1 normalized occupancy. AACGTGGA showed a binding signal of 0.115 normalized occupancy. Work on AACAGCGA yielded a binding signal of 0.0748 normalized occupancy. With GTGTCGTA the binding signal was 0.0815 normalized occupancy. In the case of AACCACCA, the binding signal is reported as 0.0807 normalized occupancy. ATCGTGCG showed a binding signal of 0.0851 normalized occupancy. AAGCTATC gave a binding signal of 0.0722 normalized occupancy. For CCTCGTTC, the binding signal was 0.0806 normalized occupancy. ACTGTAAT showed a binding signal of 0.0778 normalized occupancy. Work on GTGTGATA yielded a binding signal of 0.0856 normalized occupancy. CGTGCTAA showed a binding signal of 0.0881 normalized occupancy. With GGAGAAGA the binding signal was 0.0765 normalized occupancy. GTTCTCTA showed a binding signal of 0.0731 normalized occupancy. For ACTATGCG, the binding signal was 0.0817 normalized occupancy. AAGTGAGG was tested, and the binding signal was 0.0763 normalized occupancy. TCACGAGA showed a binding signal of 0.0875 normalized occupancy. AGGCTTTA showed a binding signal of 0.0758 normalized occupancy. With GGCATGTA the binding signal was 0.0812 normalized occupancy. AGTACTAA showed a binding signal of 0.0769 normalized occupancy. For CCATGTCC, the binding signal was 0.0824 normalized occupancy. In the case of AGGCATTC, the binding signal is reported as 0.0762 normalized occupancy. AGCGTTGC showed a binding signal of 0.0728 normalized occupancy. AATTAATC was tested, and the binding signal was 0.0741 normalized occupancy. For AGCGTGAG, the binding signal was 0.091 normalized occupancy. Sequence AGGTGGAG has a binding signal of 0.0827 normalized occupancy. GACAAAAC showed a binding signal of 0.0749 normalized occupancy. In the case of GCATACCA, the binding signal is reported as 0.0835 normalized occupancy. Sequence ACAATGTC has a binding signal of 0.079 normalized occupancy. CCGATAAA showed a binding signal of 0.0723 normalized occupancy. For CATATGCG, the binding signal was 0.105 normalized occupancy. In the case of CCCATGCG, the binding signal is reported as 0.138 normalized occupancy. TCAGCTGA showed a binding signal of 0.0752 normalized occupancy. Sequence ACCTCGTA has a binding signal of 0.0827 normalized occupancy. In the case of CCGCGCGC, the binding signal is reported as 0.0828 normalized occupancy. With AAACGACC the binding signal was 0.0727 normalized occupancy. In the case of AACATACG, the binding signal is reported as 0.0835 normalized occupancy. AAAGCGTT was tested, and the binding signal was 0.0746 normalized occupancy. With ACCACGGA the binding signal was 0.0736 normalized occupancy. ACGTAGGC gave a binding signal of 0.0765 normalized occupancy. For CAGAGACA, the binding signal was 0.0742 normalized occupancy. ACAGGCAT showed a binding signal of 0.0804 normalized occupancy. In the case of CGGCACAA, the binding signal is reported as 0.0773 normalized occupancy. For ACACCAAG, the binding signal was 0.0798 normalized occupancy. For AACGCGCA, the binding signal was 0.078 normalized occupancy. In the case of GATGTGAA, the binding signal is reported as 0.0819 normalized occupancy. GAGATCCC showed a binding signal of 0.0743 normalized occupancy. CGACCCTC showed a binding signal of 0.0724 normalized occupancy. AGATGCGG gave a binding signal of 0.0753 normalized occupancy. With CAACGTGG the binding signal was 0.154 normalized occupancy. ACACGCCT showed a binding signal of 0.0971 normalized occupancy. With AAACAAAG the binding signal was 0.0763 normalized occupancy. In the case of CGTGGTAA, the binding signal is reported as 0.096 normalized occupancy. Sequence ATGTGCAA has a binding signal of 0.0875 normalized occupancy. Work on ATGCCAAA yielded a binding signal of 0.0777 normalized occupancy. Work on CTCGTGCA yielded a binding signal of 0.1 normalized occupancy. ACTAACAT gave a binding signal of 0.0807 normalized occupancy. Work on CATGTCGG yielded a binding signal of 0.088 normalized occupancy. AAGCATTG showed a binding signal of 0.0783 normalized occupancy. CACACATA was tested, and the binding signal was 0.0896 normalized occupancy. With ATGTGTGA the binding signal was 0.102 normalized occupancy. With ACAACATC the binding signal was 0.0778 normalized occupancy. With ACATCACC the binding signal was 0.0798 normalized occupancy. With ACAGATCT the binding signal was 0.0745 normalized occupancy. CTGCCTAA gave a binding signal of 0.075 normalized occupancy. GGACCCCA was tested, and the binding signal was 0.0794 normalized occupancy.
